# Reference: PubChem BioAssay (EPA / NIEHS)
# Results filed as inconclusive are left out. Calls of active or inactive are those of the source. Rule for the calls, unless noted: active = hit-call score of the fitted dose curve at least 0.9, where 1 is the maximum; inactive = score below 0.9.
# Key:
# [1] = biological target: Nucleoli Translocation, AR (gene 367) (UniProt P10275); experiment: UPITT_HCI_U2OS_AR_TIF2_Nucleoli_Antagonist: University of Pittsburgh U2OS Androgen Receptor-Transcriptional Intermediary Factor 2 (AR-TIF2) Antagonism High Content Imaging Assay for Nucleoli Translocation (AID 2283997; active = hit-call score of the fitted dose curve at least 0.9, where 1 is the maximum)
# In short: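 U2OS cells co-expressing red-fluorescent-tagged human AR and green-fluorescent-tagged TIF2, imaged by high-content microscopy for nucleolar red fluorescence. Antagonist mode against DHT; primary screen at 20 uM final (0.2% DMSO).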
# [2] = biological target: Nucleoli Translocation, AR (gene 367) (UniProt P10275); experiment: UPITT_HCI_U2OS_AR_TIF2_Nucleoli_Agonist: University of Pittsburgh U2OS Androgen Receptor-Transcriptional Intermediary Factor 2 (AR-TIF2) Agonism High Content Imaging Assay for Nucleoli Translocation (AID 2283998; active = hit-call score of the fitted dose curve at least 0.9, where 1 is the maximum)
# In short: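 U2OS cells expressing RFP-tagged human AR and GFP-tagged TIF2; red fluorescence in nucleoli quantified by high-content imaging. Primary screen at 20 uM final (0.2% DMSO); concentration-response 0.195–50 uM (0.5% DMSO), fitted upward versus DMSO.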
# [3] = biological target: Ratio of Nucleoli Translocation and Cytoplasm, AR (gene 367) (UniProt P10275); experiment: UPITT_HCI_U2OS_AR_TIF2_Nucleoli_Cytoplasm_Ratio_Antagonist: University of Pittsburgh U2OS Androgen Receptor-Transcriptional Intermediary Factor 2 (AR-TIF2) Antagonism High Content Imaging Assay for Ratio of Nucleoli Translocation and Cytoplasm (AID 2283999; active = hit-call score of the fitted dose curve at least 0.9, where 1 is the maximum;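 note: antagonists lower the DHT-driven ratio of nucleolar to cytoplasmic red signal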)
# In short: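 U2OS cells expressing RFP-tagged human AR and GFP-tagged TIF2; compounds tested at 20 uM final (0.2% DMSO) in primary screen, 0.195–50 uM (0.5% DMSO) for concentration response. Readout: nucleolar-to-cytoplasmic red fluorescence ratio by high-content imaging, fitted relative to DHT.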
# [4] = biological target: Ratio of Nucleoli Translocation and Cytoplasm, AR (gene 367) (UniProt P10275); experiment: UPITT_HCI_U2OS_AR_TIF2_Nucleoli_Cytoplasm_Ratio_Agonist: University of Pittsburgh U2OS Androgen Receptor-Transcriptional Intermediary Factor 2 (AR-TIF2) Agonism High Content Imaging Assay for Ratio of Nucleoli Translocation and Cytoplasm (AID 2284000; active = hit-call score of the fitted dose curve at least 0.9, where 1 is the maximum;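 note: hits raise the red nucleolar to cytoplasm ratio above vehicle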)
# In short: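 U2OS cells expressing RFP-tagged human AR and GFP-tagged TIF2; high-content imaging ratio of nucleolar to cytoplasmic red fluorescence, fitted as gain of signal vs DMSO. Single point at 20 uM final (0.2% DMSO); concentration-response 0.195-50 uM final (0.5% DMSO).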
# [5] = CCTE_Shafer_MEA_dev_firing_rate_mean: CCTE's Neural Network Formation Assay for Mean Firing Rate, Shafer Lab (AID 2284031);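 note: curve fitted for loss of firing so AC50 reflects decreased mean firing rate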
# In short: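 Primary rat cortical neurons on 48-well, 16-electrode MEAs (PEI-coated, laminin at plating), exposed from day 0 with compound renewed at DIV 5 and 9. Spikes recorded DIV 5, 7, 9, 12; well-mean firing rate collapsed to trapezoidal AUC, loss-of-signal vs DMSO.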
# [6] = CCTE_Shafer_MEA_dev_per_burst_spike_percent: CCTE's Neural Network Formation Assay for Percent of Spikes in a Burst, Shafer Lab (AID 2284032);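 note: fitted as a decrease in burst spike percentage below DMSO baseline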
# In short: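 Rat primary cortical neurons on 16-electrode MEA wells, dosed from plating day 0 for 12 days with renewal on DIV 5 and 9; spikes-in-bursts percentage averaged over bursting electrodes, collapsed as AUC across days 5, 7, 9, 12; loss direction versus DMSO.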
# [7] = CCTE_Shafer_MEA_dev_active_electrodes_number: CCTE's Neural Network Formation Assay for Number of Active Electrodes, Shafer Lab (AID 2284040; active = hit-call score of the fitted dose curve at least 0.9, where 1 is the maximum;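 note: potency for loss of active electrodes versus DMSO so lower counts are hits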)
# In short: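 Rat cortical primary cultures, 1.5 x 10^5 cells/well, PEI-coated MEA, laminin drop. Continuous exposure DIV 0–12; full media/compound change DIV 5, 9. Readout: electrodes with mean firing ≥5 spikes/min; AUC across days; loss vs DMSO.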
# [8] = CCTE_Shafer_MEA_dev_burst_rate: CCTE's Neural Network Formation Assay for Burst Rate, Shafer Lab (AID 2284042);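 note: potency for loss of burst rate below DMSO control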
# In short: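 Primary rat cortical neurons on PEI-coated 48-well MEA plates (laminin added with cells at plating) (16 electrodes/well), exposed from plating to day 12, dosing renewed at DIV 5 and 9. Burst rate averaged over active electrodes, recorded DIV 5, 7, 9, 12, summarized as AUC; loss versus DMSO.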
# [9] = CCTE_Shafer_MEA_dev_bursting_electrodes_number: CCTE's Neural Network Formation Assay for Number of Bursting Electrodes, Shafer Lab (AID 2284043; active = hit-call score of the fitted dose curve at least 0.9, where 1 is the maximum;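 note: potency is for loss of bursting electrodes relative to DMSO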)
# In short: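 Primary rat cortical neurons plated on 16-electrode MEA wells, exposed from day 0 with compound renewed at DIV 5 and 9. Electrodes bursting ≥1 burst per 2 min counted on days 5, 7, 9 and 12; trapezoidal AUC across days, fitted for loss versus DMSO.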
# [10] = CCTE_Shafer_MEA_dev_per_burst_interspike_interval: CCTE's Neural Network Formation Assay for Burst Interspike Interval, Shafer Lab (AID 2284044);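 note: mean spike spacing inside bursts as AUC over recordings on days 5 7 9 12; potency for a decrease of within-burst interspike interval below DMSO level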
# In short: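 Primary rat cortical neurons on 48-well MEA plates, exposed from day 0 through day 12, treatment renewed at DIV 5 and 9. Within-burst interspike interval recorded days 5, 7, 9, 12, well-averaged, summarised as AUC; negative fit versus DMSO.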
# [11] = CCTE_Shafer_MEA_dev_burst_duration_mean: CCTE's Neural Network Formation Assay for Mean Burst Duration, Shafer Lab (AID 2284045);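 note: curve fitted for loss meaning shorter burst duration than DMSO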
# In short: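 Primary rat cortical neurons on 48-well 16-electrode MEA plates, exposed from day 0 with renewal at DIV 5 and 9; spontaneous activity recorded on days 5, 7, 9, 12. Well-mean burst duration across bursting electrodes, collapsed as trapezoidal AUC; DMSO baseline.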
# [12] = CCTE_Shafer_MEA_dev_interburst_interval_mean: CCTE's Neural Network Formation Assay for Mean Interburst Interval, Shafer Lab (AID 2284046);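 note: well-mean interburst interval of bursting electrodes as AUC over four recording days; curve fitted for decrease in interburst interval relative to DMSO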
# In short: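 Recordings on days 5, 7, 9 and 12 give well-mean interburst interval across actively bursting electrodes, summarized as area under the curve. Cultures: rat cortical neurons, continuous exposure from day 0, compound renewed at feeds; decrease analyzed versus DMSO.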
# [13] = CCTE_Shafer_MEA_dev_inter_network_spike_interval_mean: CCTE's Neural Network Formation Assay for Mean Inter-network Spike Interval, Shafer Lab (AID 2284047);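 note: potency for a decrease in mean inter-network spike interval below DMSO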
# In short: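 Primary rat cortical neurons on 16-electrode MEA wells, exposed from plating day 0 through DIV 12, compound renewed at DIV 5 and 9 media changes. Mean interval between network-spike peaks recorded DIV 5, 7, 9, 12; collapsed as trapezoidal AUC, fitted downward versus DMSO.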
# [14] = CCTE_Shafer_MEA_dev_network_spike_number: CCTE's Neural Network Formation Assay for Number of Network Spikes, Shafer Lab (AID 2284048);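 note: fit as a loss of signal meaning fewer network spikes than DMSO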
# In short: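 Primary rat cortical neurons on PEI/laminin 48-well MEA plates, dosed from plating day 0 for 12 days, renewed at DIV 5 and 9. Network spike counts recorded DIV 5, 7, 9, 12, collapsed as trapezoidal AUC; DMSO baseline.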
# [15] = CCTE_Shafer_MEA_dev_network_spike_peak: CCTE's Neural Network Formation Assay for Mean Number of Electrodes in Network Spike, Shafer Lab (AID 2284049);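 note: fitted for loss of signal meaning fewer electrodes in network spikes than DMSO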
# In short: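 Network-spike peak electrode count from recordings on days 5, 7, 9 and 12 was combined as trapezoidal area under the curve. Rat cortical cultures were treated continuously from plating, with compound renewed at each feed (DIV 5, 9); fits versus DMSO.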
# [16] = CCTE_Shafer_MEA_dev_spike_duration_mean: CCTE's Neural Network Formation Assay for Mean Spike Duration, Shafer Lab (AID 2284051);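 note: mean network spike duration pooled as area under curve over DIV 5 to 12 recordings; potency for a decrease in mean network spike duration versus DMSO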
# In short: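 Primary rat cortical neurons on 16-electrode MEA wells (PEI-coated, laminin in plating drop), exposed from plating through DIV 12 with compound renewed at DIV 5 and 9. Mean network-spike duration recorded DIV 5, 7, 9, 12; trapezoidal AUC across days, DMSO baseline.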
# [17] = CCTE_Shafer_MEA_dev_network_spike_duration_std: CCTE's Neural Network Formation Assay for Standard Deviation of Network Spike Duration, Shafer Lab (AID 2284052);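 note: area under curve of spike duration SD across recording days 5 to 12; hits are decreases in network spike duration SD versus DMSO vehicle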
# In short: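 Primary rat cortical neurons on PEI-coated 16-electrode MEA wells, exposed from plating day 0 through day 12 with compound renewed at DIV 5 and 9. Network spike duration SD recorded on days 5, 7, 9, 12, collapsed as trapezoidal AUC; loss-of-signal fit versus DMSO.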
# [18] = CCTE_Shafer_MEA_dev_per_network_spike_spike_number_mean: CCTE's Neural Network Formation Assay for Mean Number of Spikes in a Network Spike, Shafer Lab (AID 2284053);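 note: fitted as decrease in spikes per network spike relative to DMSO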
# In short: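 Primary rat cortical neurons on 48-well, 16-electrode MEA plates were exposed from plating to DIV 12, with dosing renewed on DIV 5 and 9. Spikes per network spike (0.05 s peak window) were recorded on DIV 5, 7, 9 and 12 and collapsed as trapezoidal AUC versus DMSO.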
# [19] = CCTE_Shafer_MEA_dev_per_network_spike_spike_percent: CCTE's Neural Network Formation Assay for Percent of Spikes in a Network Spike, Shafer Lab (AID 2284054)
# In short: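 Rat primary cortical neurons were grown on 48-well MEA plates (16 electrodes/well), exposed from plating day 0 through day 12, with treatment renewed on DIV 5 and 9. Percent of spikes within 0.05 s network-spike peaks was measured, summarised as AUC across days 5, 7, 9, 12.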
# [20] = UKN5_HCS_SBAD2_cell_viability: Viability Assessment in the University of Konstanz (UKN) Leist Lab Neurite Outgrowth Assay in human iPSC-derived immature Dorsal Root Ganglia Neurons (UKN5) (AID 2284056)
# In short: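 iPSC-derived immature peripheral neurons (SBAD2) seeded on Matrigel with CHIR99021, SU5402 and DAPT, dosed 1 h later for 24 h. Viability from Hoechst H-33342 and calcein-AM live staining, high-content imaging; bidirectional fit versus DMSO.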
# [21] = CCTE_Shafer_MEA_dev_LDH: CCTE's Lactate Dehydrogenase Assay for Cytotoxicity in the Neural Network Formation Assay, Shafer Lab (AID 2284068; active = hit-call score of the fitted dose curve at least 0.9, where 1 is the maximum;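 note: exposure for twelve days from plating with re-dosing on DIV 5 and 9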)
# In short: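 Primary rat cortical neurons were plated on PEI/laminin MEA plates and exposed from day 0 for twelve days, with compound renewed at DIV 5 and 9. Cytotoxicity was determined by spectrophotometric LDH assay relative to DMSO.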
# [22] = UKN5_HCS_SBAD2_neurite_outgrowth: University of Konstanz (UKN) Leist Lab Neurite Outgrowth Assay in human iPSC-derived immature Dorsal Root Ganglia Neurons (UKN5) (AID 2284070); details: actives raise or lower the signal
# In short: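 Human iPSC-derived immature DRG neurons (SBAD2) on Matrigel with CHIR99021 (1.5 uM), SU5402 (5 uM), DAPT (5 uM); compounds added 1 h post-seeding for 24 h. Calcein-AM neurite area imaged; bidirectional fit vs DMSO.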
# [23] = CCTE_Shafer_MEA_dev_AB: CCTE's Alamar Blue Assay for Cytotoxicity in the Neural Network Formation Assay, Shafer Lab (AID 2284083; active = hit-call score of the fitted dose curve at least 0.9, where 1 is the maximum;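 note: twelve days of exposure from plating with re-dosing on DIV 5 and 9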)
# In short: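 Primary rat cortical neurons on PEI-coated 48-well MEA plates, 1.5 x 10^5 cells/well in laminin drop; compound exposure from day 0 of plating for twelve days, renewed at medium changes on DIV 5 and 9. Viability read as resazurin reduction by fluorescence, relative to DMSO.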
# [24] = CCTE_Shafer_MEA_dev_mutual_information_norm: CCTE's Neural Network Formation Assay for Mutual Information Normalization, Shafer Lab (AID 2284091);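 note: mutual information between electrodes summarised as area under curve across four recording days; potency is for a decrease in mutual information relative to DMSO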
# In short: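 Primary rat cortical neurons on PEI-coated 48-well MEA plates, 1.5 x 10^5 cells/well, exposed from day 0 through day 12 with re-dosing at DIV 5 and 9. Mutual information between electrodes recorded days 5, 7, 9, 12; trapezoidal AUC, loss-of-signal fit versus DMSO.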
# [25] = CCTE_Shafer_MEA_dev_correlation_coefficient_mean: CCTE's Neural Network Formation Assay for Mean Correlation Coefficient, Shafer Lab (AID 2284093);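 note: well mean pairwise spike train correlation integrated as AUC over recording days 5 to 12; potency fitted for loss of correlation relative to DMSO vehicle wells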
# In short: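 Spontaneous activity recorded on days 5, 7, 9 and 12 post-plating; pairwise spike correlations are averaged across active electrodes and collapsed to an area-under-curve. Rat cortical cultures are dosed from plating through 12 days, with compound renewed at media changes.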
# [26] = UKN2_HCS_IMR90_neural_migration: University of Konstanz (UKN) Leist Lab Neural Crest Cell Migration Assay in human induced IMR90 Pluripotent Stem Cells (UKN2) (AID 2284204); details: actives raise or lower the signal
# In short: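 iPSC-derived IMR90 neural crest cells seeded around stoppers on PLO/laminin/fibronectin; migration started in N2-S medium with EGF/FGF, compounds added after 24 h for 24 h. Migration into cell-free area imaged after calcein-AM/Hoechst staining; bidirectional fit versus DMSO.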
# [27] = IUF_NPC1b_proliferation_BrdU_72hr: Leibniz Research Institute for Environmental Medicine (IUF) 72-hour Neural Progenitor Cell Bromodeoxyuridine (BrdU) Proliferation Assay (NPC1b) (AID 2284207)
# In short: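 BrdU luminescence ELISA quantified DNA synthesis over the last 16 h of a 72 h exposure, fitted against DMSO. Primary hNPC spheres from gestational week 16-19 cortex grown with EGF/FGF at 37C, pH 7.2-7.6.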
# [28] = IUF_NPC1a_proliferation_area_72hr: Leibniz Research Institute for Environmental Medicine (IUF) 72-hour Neural Progenitor Cell Proliferation Area Assay (NPC1a) (AID 2284208)
# In short: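 Single 0.25–0.35 mm human fetal neural progenitor spheres in proliferation medium with EGF and FGF, exposed 72 h from plating without renewal at 37C, pH 7.2-7.6. Sphere area growth measured by automated phase-contrast imaging, relative to DMSO.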
# [29] = IUF_NPC1_viability_72hr: Viability Assessment at 72 hours in the Leibniz Research Institute for Environmental Medicine (IUF) Neural Progenitor Cell Proliferation Assay (NPC1) (AID 2284209)
# In short: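 Human fetal-cortex neural progenitor spheres (0.25–0.35 mm, one per well) grown in EGF/FGF proliferation medium at 37C, pH 7.2-7.6, exposed 72 h without renewal; viability read as alamar blue resazurin-to-resorufin fluorescence relative to DMSO.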
# Sequence of Ratio of Nucleoli Translocation and Cytoplasm, AR (gene 367) (P10275 whole entry, looked up): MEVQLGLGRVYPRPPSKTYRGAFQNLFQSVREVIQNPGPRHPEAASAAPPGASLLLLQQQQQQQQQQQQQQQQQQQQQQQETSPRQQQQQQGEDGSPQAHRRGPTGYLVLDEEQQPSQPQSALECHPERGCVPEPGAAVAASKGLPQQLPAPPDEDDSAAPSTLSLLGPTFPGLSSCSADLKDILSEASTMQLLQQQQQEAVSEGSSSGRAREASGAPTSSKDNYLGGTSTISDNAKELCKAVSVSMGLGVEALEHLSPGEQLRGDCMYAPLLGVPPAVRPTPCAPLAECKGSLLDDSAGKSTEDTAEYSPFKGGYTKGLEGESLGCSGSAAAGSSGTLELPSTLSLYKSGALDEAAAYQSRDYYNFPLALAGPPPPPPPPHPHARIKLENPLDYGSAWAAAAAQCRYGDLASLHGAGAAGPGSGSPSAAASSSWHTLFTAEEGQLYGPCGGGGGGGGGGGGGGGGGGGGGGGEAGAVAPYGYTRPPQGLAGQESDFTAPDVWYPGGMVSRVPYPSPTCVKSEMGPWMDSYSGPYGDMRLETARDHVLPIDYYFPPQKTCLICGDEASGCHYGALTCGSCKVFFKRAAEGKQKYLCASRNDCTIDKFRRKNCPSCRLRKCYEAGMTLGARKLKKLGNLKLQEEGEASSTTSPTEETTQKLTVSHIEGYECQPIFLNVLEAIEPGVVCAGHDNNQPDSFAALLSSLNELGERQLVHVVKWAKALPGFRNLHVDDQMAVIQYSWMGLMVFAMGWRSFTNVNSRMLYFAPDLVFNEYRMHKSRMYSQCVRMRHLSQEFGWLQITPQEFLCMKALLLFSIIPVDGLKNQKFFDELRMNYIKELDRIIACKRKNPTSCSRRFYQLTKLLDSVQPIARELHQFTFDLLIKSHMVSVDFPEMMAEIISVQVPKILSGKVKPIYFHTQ
# Sequence of Nucleoli Translocation, AR (gene 367) (P10275 whole entry, looked up): as above
smiles,measurement,setting,value
C[n+]1ccc(-c2cc[n+](C)cc2)cc1,outcome,[1],inactive
same,outcome,[2],inactive
same,outcome,[3],inactive
same,outcome,[4],inactive
same,AC50,[5],2.29 µM (active)
same,AC50,[6],1.71 µM (active)
same,AC50,[7],1.25 µM (active)
same,AC50,[8],2.29 µM (active)
same,AC50,[9],1.18 µM (active)
same,AC50,[10],2.33 µM (active)
same,AC50,[11],2.29 µM (active)
same,AC50,[12],1.16 µM (active)
same,AC50,[13],0.76 µM (active)
same,AC50,[14],2.31 µM (active)
same,AC50,[15],1.38 µM (active)
same,AC50,[16],1.15 µM (active)
same,AC50,[17],1.42 µM (active)
same,AC50,[18],1.44 µM (active)
same,AC50,[19],1.81 µM (active)
same,outcome,[20],inactive
same,AC50,[21],1.71 µM (active)
same,AC50,[22],202 µM (active)
same,AC50,[23],2.34 µM (active)
same,AC50,[24],2.29 µM (active)
same,AC50,[25],1.63 µM (active)
same,outcome,[26],inactive
same,outcome,[27],inactive
same,outcome,[28],inactive
same,outcome,[29],inactive
